Source: ChEMBL document CHEMBL5724796, “Tm Shift (DSF) assay results for EUbOPEN Chemogenomics Library” (2024)
Residues, ends and D or L forms follow the SMILES beside them. *: point of attachment. Cbz = O=C(OCc1ccccc1)*

Key:
Details in all cases: Compound concentration 20.0 uM
[1] = biological target: Tyrosine-protein kinase ABL1 (Homo sapiens) (UniProt P00519)
[2] = biological target: Bromodomain-containing protein 4 (Homo sapiens) (UniProt O60885)
[3] = biological target: Cyclin-dependent kinase 2 (Homo sapiens) (UniProt P24941)
[4] = biological target: Casein kinase I isoform delta (Homo sapiens) (UniProt P48730)
Chain of Casein kinase I isoform delta (Homo sapiens) (P48730 whole entry, looked up, canonical isoform): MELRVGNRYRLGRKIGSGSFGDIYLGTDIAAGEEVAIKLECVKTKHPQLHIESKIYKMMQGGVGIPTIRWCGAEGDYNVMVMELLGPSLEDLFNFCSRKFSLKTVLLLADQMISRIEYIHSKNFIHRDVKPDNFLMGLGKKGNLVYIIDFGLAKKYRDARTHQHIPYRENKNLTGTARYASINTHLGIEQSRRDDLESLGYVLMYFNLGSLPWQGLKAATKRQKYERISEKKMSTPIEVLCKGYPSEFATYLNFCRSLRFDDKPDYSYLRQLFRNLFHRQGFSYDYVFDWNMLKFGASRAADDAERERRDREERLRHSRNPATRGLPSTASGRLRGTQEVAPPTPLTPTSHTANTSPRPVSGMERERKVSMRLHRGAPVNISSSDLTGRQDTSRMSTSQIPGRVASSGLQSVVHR

[5] = biological target: Glycogen synthase kinase-3 beta (Homo sapiens) (UniProt P49841)
Chain of Glycogen synthase kinase-3 beta (Homo sapiens) (P49841 whole entry, looked up): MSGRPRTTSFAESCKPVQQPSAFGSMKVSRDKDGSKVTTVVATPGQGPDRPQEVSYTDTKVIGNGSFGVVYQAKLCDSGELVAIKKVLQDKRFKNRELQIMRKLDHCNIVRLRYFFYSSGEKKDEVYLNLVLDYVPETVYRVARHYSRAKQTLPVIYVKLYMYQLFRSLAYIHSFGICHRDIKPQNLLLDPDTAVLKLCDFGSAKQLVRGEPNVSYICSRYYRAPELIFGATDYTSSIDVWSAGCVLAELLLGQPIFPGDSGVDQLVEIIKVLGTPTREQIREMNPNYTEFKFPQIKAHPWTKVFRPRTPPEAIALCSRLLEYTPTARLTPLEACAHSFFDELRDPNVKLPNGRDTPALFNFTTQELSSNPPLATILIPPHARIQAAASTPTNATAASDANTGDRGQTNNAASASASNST

[6] = biological target: Mitogen-activated protein kinase 1 (Homo sapiens) (UniProt P28482)
Chain of Mitogen-activated protein kinase 1 (Homo sapiens) (P28482 whole entry): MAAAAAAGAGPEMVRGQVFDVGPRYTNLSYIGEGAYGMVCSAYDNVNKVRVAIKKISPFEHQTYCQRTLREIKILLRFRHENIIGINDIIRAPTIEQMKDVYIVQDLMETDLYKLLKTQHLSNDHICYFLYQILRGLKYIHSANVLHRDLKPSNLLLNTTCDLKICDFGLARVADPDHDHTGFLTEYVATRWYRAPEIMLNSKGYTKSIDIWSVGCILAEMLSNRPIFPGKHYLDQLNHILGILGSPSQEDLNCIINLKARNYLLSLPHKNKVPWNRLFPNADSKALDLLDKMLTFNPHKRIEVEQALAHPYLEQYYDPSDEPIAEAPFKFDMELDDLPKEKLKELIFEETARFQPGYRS

[7] = biological target: T1, Aurora kinase A (Homo sapiens) (UniProt O14965)
T1 sequence (whole entry): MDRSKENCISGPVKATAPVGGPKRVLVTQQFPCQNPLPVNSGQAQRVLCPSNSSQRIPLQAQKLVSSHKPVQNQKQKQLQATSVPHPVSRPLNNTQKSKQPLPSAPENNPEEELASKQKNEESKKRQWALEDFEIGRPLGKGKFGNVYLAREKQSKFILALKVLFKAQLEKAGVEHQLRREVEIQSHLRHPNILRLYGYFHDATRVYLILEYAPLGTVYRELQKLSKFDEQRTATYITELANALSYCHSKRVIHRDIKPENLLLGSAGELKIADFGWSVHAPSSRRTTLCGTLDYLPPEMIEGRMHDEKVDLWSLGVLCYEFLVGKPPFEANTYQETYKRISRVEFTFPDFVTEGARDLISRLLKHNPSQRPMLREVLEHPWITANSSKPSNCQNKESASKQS

[8] = biological target: T2, Transcription intermediary factor 1-alpha (Homo sapiens) (UniProt O15164)
T2 sequence (whole entry): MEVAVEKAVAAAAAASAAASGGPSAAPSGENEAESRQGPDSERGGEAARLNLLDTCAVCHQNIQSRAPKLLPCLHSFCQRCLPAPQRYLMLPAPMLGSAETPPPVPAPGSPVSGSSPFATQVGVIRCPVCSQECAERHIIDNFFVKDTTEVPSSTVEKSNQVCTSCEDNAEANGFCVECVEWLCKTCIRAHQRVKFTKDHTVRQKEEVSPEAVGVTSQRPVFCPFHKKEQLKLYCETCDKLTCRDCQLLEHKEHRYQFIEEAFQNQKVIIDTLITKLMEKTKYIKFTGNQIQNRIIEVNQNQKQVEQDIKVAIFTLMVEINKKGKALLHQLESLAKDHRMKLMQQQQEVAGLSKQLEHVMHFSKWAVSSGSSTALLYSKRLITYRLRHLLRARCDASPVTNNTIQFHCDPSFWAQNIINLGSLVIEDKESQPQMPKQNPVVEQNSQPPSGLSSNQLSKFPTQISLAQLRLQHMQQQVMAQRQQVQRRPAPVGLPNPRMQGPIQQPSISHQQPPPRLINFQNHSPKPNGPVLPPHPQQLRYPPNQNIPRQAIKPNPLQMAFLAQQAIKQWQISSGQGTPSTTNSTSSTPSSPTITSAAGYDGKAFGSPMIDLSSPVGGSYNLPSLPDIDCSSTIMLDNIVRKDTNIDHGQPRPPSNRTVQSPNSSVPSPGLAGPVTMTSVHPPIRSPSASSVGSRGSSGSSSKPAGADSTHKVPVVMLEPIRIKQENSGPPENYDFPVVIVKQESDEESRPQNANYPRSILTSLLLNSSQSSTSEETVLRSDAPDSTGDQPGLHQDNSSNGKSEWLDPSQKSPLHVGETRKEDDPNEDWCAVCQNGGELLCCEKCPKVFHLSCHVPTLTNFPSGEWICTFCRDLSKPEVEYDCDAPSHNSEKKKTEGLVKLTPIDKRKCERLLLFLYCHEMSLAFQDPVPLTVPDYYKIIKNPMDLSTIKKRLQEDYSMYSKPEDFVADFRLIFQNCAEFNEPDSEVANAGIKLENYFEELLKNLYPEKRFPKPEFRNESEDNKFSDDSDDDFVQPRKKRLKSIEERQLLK

Chain of Tyrosine-protein kinase ABL1 (Homo sapiens) (P00519 whole entry): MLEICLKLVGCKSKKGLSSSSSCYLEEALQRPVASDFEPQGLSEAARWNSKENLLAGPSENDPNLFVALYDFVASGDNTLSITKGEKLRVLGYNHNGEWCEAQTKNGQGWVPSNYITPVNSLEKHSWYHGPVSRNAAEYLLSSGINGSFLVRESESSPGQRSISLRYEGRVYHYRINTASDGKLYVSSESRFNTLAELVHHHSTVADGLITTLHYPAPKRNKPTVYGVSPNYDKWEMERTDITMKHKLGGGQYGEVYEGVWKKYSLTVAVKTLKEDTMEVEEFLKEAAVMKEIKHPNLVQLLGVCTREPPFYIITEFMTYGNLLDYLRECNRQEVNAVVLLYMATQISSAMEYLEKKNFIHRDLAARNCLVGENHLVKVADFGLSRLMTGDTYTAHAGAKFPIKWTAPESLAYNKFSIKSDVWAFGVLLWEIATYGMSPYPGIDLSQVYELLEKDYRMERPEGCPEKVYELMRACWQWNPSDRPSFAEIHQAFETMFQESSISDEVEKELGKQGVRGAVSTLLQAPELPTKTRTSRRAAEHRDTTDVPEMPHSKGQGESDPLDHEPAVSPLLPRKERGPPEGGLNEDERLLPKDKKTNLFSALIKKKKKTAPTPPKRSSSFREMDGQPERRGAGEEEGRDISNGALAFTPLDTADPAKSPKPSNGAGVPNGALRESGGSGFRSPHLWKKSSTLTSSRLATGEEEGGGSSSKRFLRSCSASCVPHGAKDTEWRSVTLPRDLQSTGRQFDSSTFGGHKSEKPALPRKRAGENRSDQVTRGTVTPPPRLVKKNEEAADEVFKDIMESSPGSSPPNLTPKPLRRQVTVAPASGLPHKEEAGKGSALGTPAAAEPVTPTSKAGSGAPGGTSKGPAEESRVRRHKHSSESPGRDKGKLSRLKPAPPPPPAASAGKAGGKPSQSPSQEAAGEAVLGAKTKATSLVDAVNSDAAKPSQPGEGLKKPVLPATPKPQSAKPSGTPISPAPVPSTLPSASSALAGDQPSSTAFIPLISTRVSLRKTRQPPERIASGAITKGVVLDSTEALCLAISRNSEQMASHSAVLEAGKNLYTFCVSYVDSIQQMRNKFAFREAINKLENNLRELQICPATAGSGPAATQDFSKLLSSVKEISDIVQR

SMILES	ΔTm [1]	ΔTm [2]	ΔTm [3]	ΔTm [4]	ΔTm [5]	ΔTm [6]	ΔTm [7]	ΔTm [8]
O=C(CN1CCN(C(=O)c2ccco2)CC1)Nc1cc(C(F)(F)F)ccc1Cl	0.19 °C	2.01 °C	0.06 °C	-0.11 °C	-0.95 °C	0.07 °C	-1.45 °C	0.51 °C
Cc1sc(C(=O)c2cncnc2N[C@@H]2C[C@H](COS(N)(=O)=O)[C@@H](O)C2)cc1[C@@H]1NCCc2ccc(Cl)cc21	0.03 °C	-0.2 °C	-0.03 °C	-0.1 °C	-1.26 °C	0.53 °C	-1.12 °C	0.42 °C
C[C@@H]1OC(=O)NN=C1c1ccc(-c2ccc(F)cc2)c(C(F)(F)F)c1	-1.46 °C	-3.44 °C	-0.76 °C	-0.33 °C	-7.28 °C	-0.02 °C	-7.3 °C	-0.48 °C
CS(=O)(=O)c1ncn2c(NCc3c(F)ccc4c3CCO4)ncc(-c3ccc(C4CC4)nc3)c12	0.63 °C	-3.29 °C	0.06 °C	-0.23 °C	-0.29 °C	0.08 °C	-2.48 °C	-0.37 °C
Cn1ncnc1[C@H]1C2=c3c(cc(F)cc3=N[C@@H]1c1ccc(F)cc1)C(=O)NN2	0.89 °C	0.71 °C	0.22 °C	-0.5 °C	0.19 °C	0.14 °C	-1.59 °C	0.57 °C
CS(=O)(=O)Nc1ccc2oc3c(OC(F)F)ccc(C(=O)Nc4c(Cl)cncc4Cl)c3c2c1	0.6 °C	-1.02 °C	-0.16 °C	-1.11 °C	-0.39 °C	0.24 °C	-1.56 °C	0.09 °C
CC(=O)N[C@@H](CC(C)C)C(=O)N[C@@H](CCC(=O)O)C(=O)N[C@@H](Cc1cnc[nH]1)C(=O)N[C@H](C=O)CC(=O)O (Ac-LEHD-aldehyde)	0.07 °C	-2.66 °C	0.05 °C	0.09 °C	-0.79 °C	-0.4 °C	-1.34 °C	-0.81 °C
Cc1nccn1CC1CCc2c(c3ccccc3n2C)C1=O (stereo not drawn)	0.4 °C	-1.31 °C	-0.09 °C	-0.21 °C	-0.4 °C	0.1 °C	-1.95 °C	0.35 °C
Cc1nn(CC(F)(F)F)cc1Nc1ncc(Br)c(NCc2ccc(S(N)(=O)=O)cc2)n1	2.53 °C	-2.79 °C	0.52 °C	0.99 °C	-0.15 °C	2.84 °C	6.65 °C	1.38 °C
N[C@@H](CCCCB(O)O)C(=O)O	0.06 °C	1.28 °C	0.26 °C	-0.26 °C	-0.55 °C	0.18 °C	-0.4 °C	-0.41 °C
CN(CCCCCCNc1ccnc2cc(Cl)ccc12)CCCCCCNc1ccnc2cc(Cl)ccc12	-1.1 °C	2.96 °C	0.27 °C	-0.85 °C	-0.7 °C	-0.51 °C	-1.69 °C	0.54 °C
COC[C@H](NC(=O)c1ccn(S(C)(=O)=O)c1)C(=O)Nc1nc(-c2cccc(-c3ccn(C)n3)c2)cs1	0.67 °C	-0.81 °C	0.17 °C	0.35 °C	-3.25 °C	0.35 °C	-2.2 °C	-1.12 °C
N#Cc1cc(F)cc(Oc2ccc3c(c2C(F)F)[C@@H](O)C(F)(F)S3(=O)=O)c1	0.45 °C	-2.84 °C	-0.03 °C	-0.34 °C	0.02 °C	0.16 °C	-2.42 °C	-0.94 °C
Cn1ncc(-c2nn(C)c3ncnc(N4CCC4)c23)c1-c1ccc(C(F)(F)F)cc1	0.03 °C	-2.92 °C	-1.77 °C	-0.3 °C	-1.09 °C	0.4 °C	-2.16 °C	-2.31 °C
O=CC1CCCN1C(=O)C1CCCN1C(=O)OCc1ccccc1 (stereo not drawn) (Cbz-Pro-Pro-aldehyde; configuration not given here)	0.3 °C	-1.06 °C	-0.15 °C	0.22 °C	-0.2 °C	0.12 °C	-0.83 °C	-0.47 °C
N#C[C@@H]1CCCN1C(=O)CNC(=O)c1ccnc2ccc(OCCCN3CCN(C(=O)CN4CCN(CC(=O)O)CCN(CC(=O)O)CCN(CC(=O)O)CC4)CC3)cc12	0.75 °C	-2.94 °C	0.18 °C	-0.3 °C	-0.21 °C	0.66 °C	-2.4 °C	0.33 °C
O=C(O)CCNc1cc(N2CCc3ccccc3CC2)nc(-c2cccnc2)n1	0.76 °C	-1.28 °C	0.04 °C	0.2 °C	-0.02 °C	-0.29 °C	2.29 °C	-0.51 °C
O=C(O)[C@@H]1CCCN(C(=O)n2cnc(-c3ccc(-c4cnc(N5CCOCC5)nc4)cc3)n2)[C@H]1c1ccccc1	0.15 °C	-1.06 °C	-1.79 °C	1.27 °C	-3.37 °C	0.69 °C	-5.07 °C	0 °C
COc1cc(O)cc(CN2CCc3c(cc(Cn4ccn(C)c4=N)cc3-c3ccc(F)cc3C)C2=O)c1	0.41 °C	-3.72 °C	-0.56 °C	-0.83 °C	-0.55 °C	0.04 °C	-2.93 °C	-1.53 °C
CC1(NC(=O)COc2cccc(-c3nc4c(c(Nc5ccc(-c6cn[nH]c6)cc5)n3)CN(C3CCC3)CC4)c2)CC1	0.81 °C	-2.72 °C	0.02 °C	-0.75 °C	-0.18 °C	0.14 °C	0.11 °C	-0.35 °C
NS(=O)(=O)OC[C@H]1C[C@@H](Nc2ncncc2C(=O)c2ccn(Cc3cccc(Br)c3)n2)C[C@@H]1O	0.71 °C	-2.22 °C	0.03 °C	0.64 °C	1.22 °C	0.37 °C	-1.76 °C	-1.07 °C
